High-throughput results from PubChem BioAssay.
Efflux pump mplx: antifungal efflux pump inhibition, Nile Red retention | AID 485275 | S. cerevisiae Candida pump triplex | actives 0.44% (n = 330,000) | inhibition, % at 10 µM;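 active means plate passing quality check with inhibition over a set limit, or well fluorescence over plate mean plus 4 SD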;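 further: Nile Red retained in pooled yeast measured as flow cytometry median fluorescence; higher means more Nile Red kept so more efflux inhibition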
SKN-1 inh: C. elegans SKN-1 inhibition. C. elegans VP596 Pgst-4::GFP/RFP ratio, acrylamide-induced, 24 h. inhibition, % at 21.8 µM. actives 0.49% (n = 360,000). AID 624304;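 active means interference check ratio from 0.5 to 1.5 plus GFP to RFP signal ratio inhibition reaching or exceeding a fixed threshold, cut at about 30% in these data, passing the limit was not always enough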
SUMO Mot1 rescue: SUMOylation pathway inhibition by Mot1-301 growth rescue. S. cerevisiae Mot1-301 growth rescue, ATP luminescence, 38.5C; percent above DMSO median, 100 means doubled. growth rescue, % at 18.8 µM. actives 1% (n = 320,000). AID 2716;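 active means every valid replicate shows activation above 250% relative to neutral control wells; inactive means the rest, any valid replicate at or below 250%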
sPLA2-III inh: Blocks human group III sPLA2 activity | Q9NZ20 | QFRET BODIPY PC-A2 liposome hydrolysis, fluorescence | inhibition, % at 12.2 µM | actives 0.56% (n = 370,000) | AID 743126;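 active means inhibition above mean plus 3 SD of compounds lying within the high and low control bounds, cut at about 19% in these data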
Target sequence (Q9NZ20 whole entry, looked up): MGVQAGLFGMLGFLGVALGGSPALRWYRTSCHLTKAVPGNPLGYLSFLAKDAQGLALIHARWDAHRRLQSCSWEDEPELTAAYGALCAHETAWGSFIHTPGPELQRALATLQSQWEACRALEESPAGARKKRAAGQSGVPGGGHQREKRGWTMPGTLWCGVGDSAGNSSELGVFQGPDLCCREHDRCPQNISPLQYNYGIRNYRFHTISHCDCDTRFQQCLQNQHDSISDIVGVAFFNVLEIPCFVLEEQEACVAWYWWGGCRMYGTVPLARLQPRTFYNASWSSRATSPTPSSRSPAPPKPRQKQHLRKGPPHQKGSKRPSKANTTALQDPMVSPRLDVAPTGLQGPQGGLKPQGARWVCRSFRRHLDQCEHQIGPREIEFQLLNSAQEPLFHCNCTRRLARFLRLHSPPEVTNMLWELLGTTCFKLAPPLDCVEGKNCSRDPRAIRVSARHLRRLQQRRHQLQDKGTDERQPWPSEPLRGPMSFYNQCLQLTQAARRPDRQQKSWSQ
Numbers stand for hits; - = inactive; . = not tested or not shown. A selection: hits, their analogues and other compounds. The true share with any hit is near 2.2%.

SMILES	Efflux pump mplx	SKN-1 inh	SUMO Mot1 rescue	sPLA2-III inh
CSc1ccccc1NC(=O)CN(C)CC(=O)Nc1c(F)cccc1F	-	-	-	-
O=C(NN=Cc1cccc([N+](=O)[O-])c1)c1cc(-c2cccnc2)nc2ccccc12	-	-	-	-
CCN1CCCC1CN(Cc1cc2ccc(C)cc2[nH]c1=O)C(=S)Nc1ccccc1OC (centres undefined)	-	-	-	-
COc1ccc(OC)c(C(O)c2nc3ccccc3n2C(C)C)c1 (centres undefined)	-	-	304	-
O=c1c2ccccc2oc2ccc(-c3ccc4cc[nH]c4c3)cc12	-	70	-	.
COc1ccc(C2=NS(=O)(=O)N(C)C(C(=O)N3CCCCC3)=C2)cc1OC	-	-	-	-
CCOC(=O)CSc1nc2ccccc2c(=O)n1CCN1CCOCC1	-	36	-	-
Cc1ccc(NC(=O)c2cc(-c3ccco3)on2)cc1C	-	36	-	-
Cn1c(C(=O)O)c(CC(=O)N2CCC(Cc3ccccc3)CC2)c2ccccc21	-	-	893	-
N=c1c(C(=O)NCc2ccccc2)cc2c(=O)n3ccccc3nc2n1Cc1ccco1	-	37	-	-
CCC(C(=O)NCc1ccco1)n1nc(C)n2c(cc3occc32)c1=O (centres undefined)	-	-	-	-
O=C(C=Cc1ccccc1)CC(c1ccccc1)N1CCOCC1 (centres undefined)	.	83	.	-
CCn1c2ccccc2c2cc(NC(=O)c3ccccc3[N+](=O)[O-])ccc21	-	-	-	-
COc1ccc(/C=N/NC(=O)c2ccc(COc3ccccc3Cl)o2)cc1	-	38	-	-
BrC(/C=C\c1ccccc1)=N/Nc1nc(N2CCOCC2)nc(N2CCOCC2)n1	-	-	320.4	-
CCOC(=O)c1c(C)oc2c1c(C=NC1CCS(=O)(=O)C1)c(O)c1ccccc12 (centres undefined)	-	-	-	-
CC(C)CN1C(=O)c2ccc(C(=O)Nc3ccccc3C(=O)O)cc2C1=O	-	-	-	-
CC(Sc1ccccc1)C(=O)NNC(=O)c1csc(N2CCOCC2)n1 (centres undefined)	-	-	-	-
Brc1ccc(OCc2nc(-c3ccccn3)n[nH]2)cc1	-	28.2	-	-
COc1cc(NS(=O)(=O)c2ccc(C)cc2)c2c(c1N)C(=O)c1ccccc1C2=O	.	36	.	-
CCc1ncc(C(O)c2ccc(Cl)cc2)n1Cc1ccccc1 (centres undefined)	.	-	.	-
CCOC(=O)C1=C(C)N=c2sc(=Cc3ccc(OCC(=O)O)cc3)c(=O)n2C1c1ccc(Cl)cc1 (centres undefined)	.	-	.	-
CCOCC(=O)N1CCC(Cc2ccccc2)CC1	-	-	-	-
Cc1nn(C)c(C)c1CNC(=O)c1cnn2c1NC(c1ccccc1)CC2C(F)(F)F (centres undefined)	-	-	-	-
CCCn1nc2cc(C(=O)NCc3ccc(OC(F)(F)F)cc3)ccc2c1OCC	.	62	-	-
SMILES	Efflux pump mplx	SKN-1 inh	SUMO Mot1 rescue	sPLA2-III inh
Oc1ccc(NCc2ccccc2OCc2ccccc2F)cc1	-	-	-	-
COc1ccc2c(c1)CCCN2C(=O)C1CCCN(S(=O)(=O)c2cccc3ccccc23)C1 (centres undefined)	.	.	.	-
Cc1ccccc1NC(=O)COc1coc(CN2CCN(c3ccccc3)CC2)cc1=O	-	-	.	-
O=C(CSc1nnc(-c2ccccn2)n1-c1ccccc1)c1ccc(Cl)c(Cl)c1	.	.	.	-
CCOc1ccc(CNc2ccc(CNc3ncn[nH]3)cc2)cc1	-	-	342	-
O=C(/C=C\Nc1ccccn1)c1ccc(Cl)cc1	-	41.5	-	-
COCCC(=O)N1CCC(n2nccc2NC(=O)CCc2ccccc2)CC1	-	-	-	-
CCN(CC)c1ccc(/C=N/NC(=O)c2cc(C)nc3ccccc23)cc1	-	-	-	-
CSc1cccc(NC(=S)N(CCN(C)C)C(C)c2ccncc2)c1 (centres undefined)	-	-	318	-
CCCC1CCC2(CCC(=O)N2CCOC)CC1 (centres undefined)	.	.	.	-
CC(=O)c1ccc(NC(=O)[C@@H]2CCCN2C2=NS(=O)(=O)c3ccccc32)cc1	-	-	-	-
COc1ccc(Cl)cc1NC(=O)CN1CCCC1	-	-	-	-
COc1ccc(N2CC(C(=O)NCCc3ccc(OC)c(OC)c3)CC2=O)cc1 (centres undefined)	-	-	-	-
COc1ccc(CC(=O)Nc2cc(S(=O)(=O)N3CCOCC3)ccc2N2CCOCC2)cc1	-	36.0	-	-
CCCN1CC(=O)N2[C@H](C[C@@]3(n4ccc5ccccc54)c4ccccc4N(S(=O)(=O)c4ccccc4)[C@@H]23)C1=O	.	.	.	-
O=C(COc1ccc2c(c1)oc(=O)c1ccccc12)NCC1CCC(C(=O)O)CC1 (centres undefined)	-	-	619.6	-
C#CCOCCOCCOCCNc1nc(N2CCN(C(=O)CCCCCCCCCCNC(=O)[C@H](CCCN=C(N)N)n3cc(C[C@@H](C)CC)nn3)CC2)nc(N2CCN(C(=O)CCCCCCCCCCNC(=O)[C@@H]([C@H](C)CC)n3cc(CCCCCN)nn3)CC2)n1	4.8	.	-	.
Cc1nn(C)cc1CNC(=O)Nc1cccc(Cl)c1	-	-	348	-
COC(=O)CSc1ccc(S(=O)(=O)N2CCOCC2)cc1[N+](=O)[O-]	-	-	-	-
COCCCNC(=O)c1cccc2c(-c3cccc(C(N)=O)c3)coc12	.	-	.	-
O=C(N/N=C/c1ccccc1[N+](=O)[O-])C(=O)N1CCCC1	-	-	355	-
C(=C\c1nccc2c1[nH]c1ccccc12)/c1ccccc1	-	-	-	-
COc1ccc(/C=C/c2c(-c3ccc(OC)cc3)sc3cc(OC)c(OC)cc23)cc1	-	-	.	-
O=CN1CCc2scc[n+]2-c2ccccc21	-	36	-	-
CCN(CC)c1ccc(C2C(C(=O)OC)=C(C)NC(C)=C2C(=O)OC)cc1	-	-	-	-
SMILES	Efflux pump mplx	SKN-1 inh	SUMO Mot1 rescue	sPLA2-III inh
Cc1cc2ccccn2c1C(=O)Nc1cccc(Cl)c1	-	62	-	-
O=C1/C(=C\c2ccccn2)SC(=S)N1Nc1ncc(C(F)(F)F)cc1Cl	-	-	-	.
O=C(OCC(=O)N1N=C(c2ccc(Cl)cc2)CC1c1ccco1)c1ccco1 (centres undefined)	-	-	-	-
Fc1ccccc1-c1nc(-c2ccc(Br)o2)no1	-	72.0	-	-
O=c1[nH]ncn2cccc12	-	46.2	-	-
CCn1c(SCC(=O)Nc2ccccc2-c2ccccc2)nnc1-c1ccc(C)cc1	.	.	.	-
CCC1(C)Cc2ccccc2-c2nc(NCCO)n(-c3ccc(C)cc3)c(=O)c21 (centres undefined)	-	38	-	-
CCc1ccc(NC(=O)CSc2nc3ccccc3c(=O)n2CCCC(=O)NCCCN2CCOCC2)cc1	-	-	-	-
CC(C)(C)S(=O)N1Cc2cc(CO)cc(CCO)c2[C@@H]1CCO (some centres undefined)	.	-	.	-
Fc1ccc(-c2nc(-c3cccs3)no2)cc1	-	50.8	-	-
S=C(NCc1ccccc1)C(=S)NCc1ccccc1	.	38.4	.	-
O=C(O)C(Sc1ccncn1)c1ccccc1 (centres undefined)	-	-	-	-
